From PubChem BioAssay (NCI)
Compounds without any hit were thinned out: in the full panel of roughly 79,000, 15% have a hit. Values without a mark were called inactive. Calls of active or inactive are those of the source. Rule as the data show it: active = growth inhibition above about 70%; inactive = the rest.

assay: NCI Yeast Anticancer Drug Screen. Data for the rad50 strain (AID 155);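 also: 0% = growth of vehicle-only cultures of the same strain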; settings: S. cerevisiae rad50 strain growth inhibition; at 50.0 µM; stronger effect = higher value
Method in brief: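 Compounds were tested on a yeast strain with an engineered DNA damage repair alteration; the reported value is growth inhibition normalised to vehicle treatment.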

Compound | growth inhibition
CCC(CC)C(=O)OCCCC1CCCO1 (stereo not given) | 12.9%
CCCCCCCCCCCCCC(=O)N(CCCCCCCCC)CC(O)C(O)C(OC1OC(CO)C(O)C(O)C1O)C(O)CO (stereo not given) | -13.8%
NC(=O)c1nnsc1N/N=C/c1ccc([N+](=O)[O-])cc1 | 8.85%
C=C1C(=O)O[C@@H]2/C=C(/C)[C@@H](OC(C)=O)C[C@@H](O)/C(C)=C\[C@@H](OC(=O)[C@]3(C)O[C@@H]3C)[C@@H]12 | 11.3%
COc1ccc2c(c1)C1(C)CCC(=O)C(C)=C1CC2 (stereo not given) | 17.9%
O=C(COC(=O)c1cccc([N+](=O)[O-])c1)c1ccc(Br)cc1 | 6.55%
COc1cccc(CN2CCCN(Cc3cccc(OC)c3O)C2c2ccccc2)c1O | 22.1%
CCCN(CCN(CC)CC)C(=O)N(CC)CC | -11%
O=[N+]([O-])c1ccc(-c2ccccc2CO)cc1 | -9.55%
O=c1c2ccccc2nc(-c2ccc(Br)cc2)n1NC1OC(CO)C(O)C(O)C1O (stereo not given) | 7.05%
O=C(O)c1cccc(CO)c1O | 3.25%
CN(C)c1ccc(N=C(C#CC#Cc2ccccc2)c2ccccc2)cc1 | 3.85%
CCCCOC(=O)CCCCCCCCC(=O)OCCCC | 23.6%
COc1c(Cl)c(Cl)c2ncc(Cl)cc2c1Cl | -3.7%
CCOC(=O)COc1ccc(Cl)cc1CCl | 3.2%
Cc1ccc(NC(=O)Nc2cccc(C(F)(F)F)c2)cc1NC(=O)Nc1cccc(C(F)(F)F)c1 | 2.75%
Cc1cc(C(=O)CSC(=S)SC(C)(C)C)ccc1Cl | 9.3%
c1ccc(C2Nc3ccccc3NC2c2ccccc2)cc1 (stereo not given) | 29.5%
Cc1ccccc1C(=O)NCc1ccccc1 | 13.6%
O=c1[nH]c(-c2ccncc2)nnc1-c1ccc(Cl)cc1 | -4.4%

Compound | growth inhibition
CC(=O)OCCn1c(C)nc2cc(Cl)c(Cl)cc21 | 33.1%
Cc1cc(C)cc(O)c1 | -9.4%
Cc1[nH]c2ccc(-c3ccccc3)cc2c1CC(=O)O | 51.5%
O=Ic1ccccc1 | 16.6%
O=C1CCC2c3ccccc3C(=O)C2C1 (stereo not given) | 6.7%
O=C(NNC(=O)c1ccccc1F)c1ccc2ccccc2c1 | -15.3%
COc1ccc2c(O)c(Oc3ccc(Cl)cc3)c(=O)oc2c1 | -4.2%
COC(=O)/C(=N/NC(N)=O)C(C(=O)OC)C(=O)C(=O)Nc1ccc(Cl)cc1 (stereo not given) | 1.4%
COC(=O)C1(C(=O)OC)C2CCCCC21 (stereo not given) | 4.65%
CCCC(=O)Nc1ccc2c(ccn2COC)c1 | -37.2%
CCCCCCCCCCCc1cc(=O)n(-c2cc(Cl)ccc2Cl)n1C | 99.1% (active)
CC1(C)OCC(Cc2ccc3c(c2)OCO3)CO1 | 1.7%
c1ccc2c(c1)cc1n2CC2CN=NC12 (stereo not given) | -5.85%
Cc1cc(=O)c2cc(N=Cc3ccc(N(C)C)cc3)ccc2o1 | 5.25%
C1CSCCSCCCSCCSCCCSCCSCCCSCCSC1 | 21.2%
CC(=O)C(Cc1cccc([N+](=O)[O-])c1)Cc1cccc([N+](=O)[O-])c1 | -3.7%
COC1=C(O)C(=O)N(C)C(=O)C1 | 20.4%
COC(=O)C1=CC(O)CCC1c1ccc(OC)cc1 (stereo not given) | -6.2%
CCOC(=O)C1=CC2CCOC2O1 (stereo not given) | -19.8%
CCCCCCC(C)OC(C)=O (stereo not given) | -15.6%

assay: NCI Yeast Anticancer Drug Screen. Data for the mec2-1 strain (AID 157); settings: S. cerevisiae mec2-1 strain, at 50.0 µM, stronger effect = higher value
Method in brief: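 Yeast mec2-1 mutant treated with compound. Readout: growth inhibition vs vehicle controls.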

Compound | growth inhibition
CCC(CC)C(=O)OCCCC1CCCO1 (stereo not given) | 2.9%
CCCCCCCCCCCCCC(=O)N(CCCCCCCCC)CC(O)C(O)C(OC1OC(CO)C(O)C(O)C1O)C(O)CO (stereo not given) | -41.4%
NC(=O)c1nnsc1N/N=C/c1ccc([N+](=O)[O-])cc1 | 25.9%
C=C1C(=O)O[C@@H]2/C=C(/C)[C@@H](OC(C)=O)C[C@@H](O)/C(C)=C\[C@@H](OC(=O)[C@]3(C)O[C@@H]3C)[C@@H]12 | -0.85%
COc1ccc2c(c1)C1(C)CCC(=O)C(C)=C1CC2 (stereo not given) | -3.95%
O=C(COC(=O)c1cccc([N+](=O)[O-])c1)c1ccc(Br)cc1 | 20.3%
COc1cccc(CN2CCCN(Cc3cccc(OC)c3O)C2c2ccccc2)c1O | 3.2%
CCCN(CCN(CC)CC)C(=O)N(CC)CC | 14.3%
O=[N+]([O-])c1ccc(-c2ccccc2CO)cc1 | -10.2%
O=c1c2ccccc2nc(-c2ccc(Br)cc2)n1NC1OC(CO)C(O)C(O)C1O (stereo not given) | 3.05%
O=C(O)c1cccc(CO)c1O | -10.5%
CN(C)c1ccc(N=C(C#CC#Cc2ccccc2)c2ccccc2)cc1 | -4%
CCCCOC(=O)CCCCCCCCC(=O)OCCCC | -9%
COc1c(Cl)c(Cl)c2ncc(Cl)cc2c1Cl | -3.3%
CCOC(=O)COc1ccc(Cl)cc1CCl | 6.4%
Cc1ccc(NC(=O)Nc2cccc(C(F)(F)F)c2)cc1NC(=O)Nc1cccc(C(F)(F)F)c1 | 15%
Cc1cc(C(=O)CSC(=S)SC(C)(C)C)ccc1Cl | -30.1%
c1ccc(C2Nc3ccccc3NC2c2ccccc2)cc1 (stereo not given) | 5.75%
Cc1ccccc1C(=O)NCc1ccccc1 | -6.7%
O=c1[nH]c(-c2ccncc2)nnc1-c1ccc(Cl)cc1 | -8.1%

Compound | growth inhibition
CC(=O)OCCn1c(C)nc2cc(Cl)c(Cl)cc21 | 5.45%
Cc1cc(C)cc(O)c1 | -12.8%
Cc1[nH]c2ccc(-c3ccccc3)cc2c1CC(=O)O | -22.8%
O=Ic1ccccc1 | 0.2%
O=C1CCC2c3ccccc3C(=O)C2C1 (stereo not given) | 4.2%
O=C(NNC(=O)c1ccccc1F)c1ccc2ccccc2c1 | -13.3%
COc1ccc2c(O)c(Oc3ccc(Cl)cc3)c(=O)oc2c1 | -1.1%
COC(=O)/C(=N/NC(N)=O)C(C(=O)OC)C(=O)C(=O)Nc1ccc(Cl)cc1 (stereo not given) | -21.8%
COC(=O)C1(C(=O)OC)C2CCCCC21 (stereo not given) | 9.3%
CCCC(=O)Nc1ccc2c(ccn2COC)c1 | -2.2%
CCCCCCCCCCCc1cc(=O)n(-c2cc(Cl)ccc2Cl)n1C | 99.3% (active)
CC1(C)OCC(Cc2ccc3c(c2)OCO3)CO1 | -11.1%
c1ccc2c(c1)cc1n2CC2CN=NC12 (stereo not given) | 14.4%
Cc1cc(=O)c2cc(N=Cc3ccc(N(C)C)cc3)ccc2o1 | -10.9%
C1CSCCSCCCSCCSCCCSCCSCCCSCCSC1 | 20.9%
CC(=O)C(Cc1cccc([N+](=O)[O-])c1)Cc1cccc([N+](=O)[O-])c1 | -7.8%
COC1=C(O)C(=O)N(C)C(=O)C1 | 9.35%
COC(=O)C1=CC(O)CCC1c1ccc(OC)cc1 (stereo not given) | -10.7%
CCOC(=O)C1=CC2CCOC2O1 (stereo not given) | -14.8%
CCCCCCC(C)OC(C)=O (stereo not given) | -44.5%
